This is an account of results in the supplement of paper PMC10849652.

Of roughly 8,800 targets only a part is listed; those with a hit were picked by preference. About 0.5% of all pairs of compound and target were hits. Values without a mark were called inactive.

UniProt Q9UBG0, sequence (Q9UBG0 whole entry, looked up): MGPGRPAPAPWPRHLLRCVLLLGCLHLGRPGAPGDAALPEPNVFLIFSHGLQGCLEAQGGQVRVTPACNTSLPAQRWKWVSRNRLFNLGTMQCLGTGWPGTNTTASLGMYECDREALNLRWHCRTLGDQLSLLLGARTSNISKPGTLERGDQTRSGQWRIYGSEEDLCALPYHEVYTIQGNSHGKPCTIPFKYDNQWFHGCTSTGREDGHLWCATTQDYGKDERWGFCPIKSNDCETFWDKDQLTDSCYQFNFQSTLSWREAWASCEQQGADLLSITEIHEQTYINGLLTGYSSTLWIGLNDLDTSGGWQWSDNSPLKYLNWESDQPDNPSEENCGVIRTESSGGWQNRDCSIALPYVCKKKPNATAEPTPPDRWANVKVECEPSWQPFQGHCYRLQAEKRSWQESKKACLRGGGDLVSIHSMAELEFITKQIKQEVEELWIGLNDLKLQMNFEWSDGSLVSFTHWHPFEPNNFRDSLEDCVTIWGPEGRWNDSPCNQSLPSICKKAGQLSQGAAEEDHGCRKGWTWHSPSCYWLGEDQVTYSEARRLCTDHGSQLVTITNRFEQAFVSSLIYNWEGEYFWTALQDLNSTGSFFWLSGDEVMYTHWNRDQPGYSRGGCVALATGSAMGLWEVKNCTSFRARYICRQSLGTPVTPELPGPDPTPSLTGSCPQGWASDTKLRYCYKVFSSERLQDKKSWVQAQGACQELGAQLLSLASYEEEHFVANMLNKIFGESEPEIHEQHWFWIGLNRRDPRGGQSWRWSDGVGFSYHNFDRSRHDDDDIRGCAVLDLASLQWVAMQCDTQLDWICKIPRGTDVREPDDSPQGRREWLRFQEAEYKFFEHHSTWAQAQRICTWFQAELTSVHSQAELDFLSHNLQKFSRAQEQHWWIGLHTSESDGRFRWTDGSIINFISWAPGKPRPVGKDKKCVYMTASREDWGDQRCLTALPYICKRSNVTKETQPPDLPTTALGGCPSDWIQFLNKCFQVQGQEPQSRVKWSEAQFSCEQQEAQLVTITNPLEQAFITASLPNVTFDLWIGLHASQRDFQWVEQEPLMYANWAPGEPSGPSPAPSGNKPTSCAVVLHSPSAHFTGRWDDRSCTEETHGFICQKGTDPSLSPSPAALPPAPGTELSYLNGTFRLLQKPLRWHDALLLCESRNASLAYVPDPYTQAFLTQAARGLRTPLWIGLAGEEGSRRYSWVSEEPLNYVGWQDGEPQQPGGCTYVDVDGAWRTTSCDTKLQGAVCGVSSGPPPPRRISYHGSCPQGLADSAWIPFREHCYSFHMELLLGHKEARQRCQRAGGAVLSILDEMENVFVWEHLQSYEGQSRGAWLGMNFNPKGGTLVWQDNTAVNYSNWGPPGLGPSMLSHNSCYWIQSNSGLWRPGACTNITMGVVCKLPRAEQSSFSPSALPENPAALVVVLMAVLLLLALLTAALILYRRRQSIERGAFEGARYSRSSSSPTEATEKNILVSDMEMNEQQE
UniProt Q8WXB1, sequence (Q8WXB1 whole entry, looked up): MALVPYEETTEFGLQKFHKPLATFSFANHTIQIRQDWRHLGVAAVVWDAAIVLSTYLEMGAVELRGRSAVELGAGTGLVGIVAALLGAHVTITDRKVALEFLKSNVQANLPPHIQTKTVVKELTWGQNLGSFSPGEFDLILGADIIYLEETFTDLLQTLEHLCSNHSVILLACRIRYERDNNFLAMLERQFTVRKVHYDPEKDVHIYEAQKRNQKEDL
UniProt Q9ULI4, sequence (Q9ULI4 whole entry, looked up): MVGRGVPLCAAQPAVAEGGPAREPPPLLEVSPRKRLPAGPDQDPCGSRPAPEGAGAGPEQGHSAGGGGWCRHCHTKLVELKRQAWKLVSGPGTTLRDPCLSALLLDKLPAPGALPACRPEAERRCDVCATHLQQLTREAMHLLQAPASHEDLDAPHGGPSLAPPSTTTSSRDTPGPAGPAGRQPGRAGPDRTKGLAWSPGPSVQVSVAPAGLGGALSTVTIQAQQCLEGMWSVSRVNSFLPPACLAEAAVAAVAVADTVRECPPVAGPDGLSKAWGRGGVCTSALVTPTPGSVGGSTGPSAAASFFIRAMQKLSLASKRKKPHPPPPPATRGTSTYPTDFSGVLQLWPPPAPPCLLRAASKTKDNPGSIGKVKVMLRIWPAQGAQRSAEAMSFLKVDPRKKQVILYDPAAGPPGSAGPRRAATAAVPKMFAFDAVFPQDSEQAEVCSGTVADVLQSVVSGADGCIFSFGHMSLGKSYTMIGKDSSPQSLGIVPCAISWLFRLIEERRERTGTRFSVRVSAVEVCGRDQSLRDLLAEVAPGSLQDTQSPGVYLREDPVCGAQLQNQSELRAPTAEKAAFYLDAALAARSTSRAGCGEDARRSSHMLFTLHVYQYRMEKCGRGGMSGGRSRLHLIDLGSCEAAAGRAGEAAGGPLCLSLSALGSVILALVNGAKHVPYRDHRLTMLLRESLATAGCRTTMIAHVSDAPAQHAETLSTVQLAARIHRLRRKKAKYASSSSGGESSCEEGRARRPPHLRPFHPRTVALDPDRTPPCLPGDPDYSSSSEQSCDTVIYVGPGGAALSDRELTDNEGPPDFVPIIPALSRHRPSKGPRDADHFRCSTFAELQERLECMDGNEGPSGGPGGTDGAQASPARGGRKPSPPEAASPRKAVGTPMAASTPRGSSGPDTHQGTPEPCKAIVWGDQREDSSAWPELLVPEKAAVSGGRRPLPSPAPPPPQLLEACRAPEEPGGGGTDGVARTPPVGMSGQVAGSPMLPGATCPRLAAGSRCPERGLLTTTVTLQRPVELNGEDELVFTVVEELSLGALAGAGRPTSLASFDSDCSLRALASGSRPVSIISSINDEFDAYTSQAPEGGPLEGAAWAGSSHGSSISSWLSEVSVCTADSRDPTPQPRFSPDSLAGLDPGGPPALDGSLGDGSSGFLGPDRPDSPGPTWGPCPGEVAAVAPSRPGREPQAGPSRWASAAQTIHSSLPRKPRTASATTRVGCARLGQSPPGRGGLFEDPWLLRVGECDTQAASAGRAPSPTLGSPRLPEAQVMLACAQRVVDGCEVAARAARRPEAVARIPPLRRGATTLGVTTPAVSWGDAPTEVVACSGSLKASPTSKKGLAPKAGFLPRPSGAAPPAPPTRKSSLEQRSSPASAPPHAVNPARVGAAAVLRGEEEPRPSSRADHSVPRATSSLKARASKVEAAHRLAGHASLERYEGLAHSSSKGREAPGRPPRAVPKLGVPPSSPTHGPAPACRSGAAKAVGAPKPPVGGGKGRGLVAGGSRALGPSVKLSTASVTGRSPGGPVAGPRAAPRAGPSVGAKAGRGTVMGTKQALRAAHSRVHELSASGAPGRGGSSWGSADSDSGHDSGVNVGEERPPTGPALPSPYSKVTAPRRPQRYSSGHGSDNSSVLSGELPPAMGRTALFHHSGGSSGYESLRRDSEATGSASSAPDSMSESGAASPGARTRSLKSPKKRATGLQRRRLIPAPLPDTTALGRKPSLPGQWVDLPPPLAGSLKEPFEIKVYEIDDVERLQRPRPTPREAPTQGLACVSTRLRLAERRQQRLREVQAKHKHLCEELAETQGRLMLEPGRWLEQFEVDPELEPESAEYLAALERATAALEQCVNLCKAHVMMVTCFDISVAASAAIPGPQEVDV
UniProt O00139, sequence (O00139 whole entry, looked up): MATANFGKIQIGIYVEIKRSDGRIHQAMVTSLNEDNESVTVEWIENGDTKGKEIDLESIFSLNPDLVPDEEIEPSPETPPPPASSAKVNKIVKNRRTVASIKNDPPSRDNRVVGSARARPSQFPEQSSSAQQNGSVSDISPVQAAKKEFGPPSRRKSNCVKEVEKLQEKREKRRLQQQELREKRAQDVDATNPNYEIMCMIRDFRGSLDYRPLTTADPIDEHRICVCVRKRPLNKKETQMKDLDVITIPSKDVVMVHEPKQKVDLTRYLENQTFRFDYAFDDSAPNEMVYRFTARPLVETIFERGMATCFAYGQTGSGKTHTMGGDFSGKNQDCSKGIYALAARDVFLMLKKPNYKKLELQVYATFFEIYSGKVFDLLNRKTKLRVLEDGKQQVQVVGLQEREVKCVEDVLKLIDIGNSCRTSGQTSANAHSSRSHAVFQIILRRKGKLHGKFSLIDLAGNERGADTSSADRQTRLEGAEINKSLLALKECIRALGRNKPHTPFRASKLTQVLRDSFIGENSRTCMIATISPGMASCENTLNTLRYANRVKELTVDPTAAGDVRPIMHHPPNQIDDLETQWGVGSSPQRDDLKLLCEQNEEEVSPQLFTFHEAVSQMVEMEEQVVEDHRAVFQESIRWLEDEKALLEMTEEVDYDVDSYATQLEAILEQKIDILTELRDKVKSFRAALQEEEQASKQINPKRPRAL
UniProt P08473, sequence (P08473 whole entry, looked up): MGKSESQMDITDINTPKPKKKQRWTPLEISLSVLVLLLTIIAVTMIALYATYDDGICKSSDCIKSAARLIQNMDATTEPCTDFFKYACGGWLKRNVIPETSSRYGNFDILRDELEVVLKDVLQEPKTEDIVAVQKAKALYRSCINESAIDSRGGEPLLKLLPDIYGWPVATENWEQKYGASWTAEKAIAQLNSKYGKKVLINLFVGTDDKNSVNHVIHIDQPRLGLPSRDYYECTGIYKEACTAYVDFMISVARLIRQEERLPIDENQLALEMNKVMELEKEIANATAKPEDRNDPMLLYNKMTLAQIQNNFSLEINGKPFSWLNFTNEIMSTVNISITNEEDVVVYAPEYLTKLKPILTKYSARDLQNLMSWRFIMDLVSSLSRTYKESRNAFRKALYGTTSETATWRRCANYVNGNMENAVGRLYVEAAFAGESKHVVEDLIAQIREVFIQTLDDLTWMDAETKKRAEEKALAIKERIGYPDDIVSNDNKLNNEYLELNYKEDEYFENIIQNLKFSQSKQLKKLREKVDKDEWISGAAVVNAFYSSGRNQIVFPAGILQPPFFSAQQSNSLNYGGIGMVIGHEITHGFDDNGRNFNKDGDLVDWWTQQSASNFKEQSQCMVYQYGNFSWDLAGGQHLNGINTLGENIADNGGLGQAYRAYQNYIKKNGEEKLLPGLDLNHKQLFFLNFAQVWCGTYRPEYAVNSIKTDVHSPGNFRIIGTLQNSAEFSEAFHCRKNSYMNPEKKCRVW

Compound in the assay: c1ccc([C@@H]2C[C@H]2NC2CCNCC2)cc1
Briefly: log2 fold change, soluble protein after heating vs DMSO (PISA); higher = thermal stabilisation; K562 lysate, 10 uM; active = over 0.2 and 3.5 SD of the protein, either way, in both replicates (recomputed). The method in brief:
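The values are log-two fold changes in thermal stability compared with solvent controls and come from duplicates. They were obtained by TMTpro 16plex LC-MS/MS, with channel sums equalised, on the supernatant after 21,000xg for 90 min. That supernatant came from crude K562 extract at 1 mg/mL protein treated with 10 μM compound for 30 min, heated for 3 min across 48°C-58°C, pooled and brought to 0.5% NP-40 at 4°C.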
As for LRRC9 (UniProt Q6ZRR7), the log2 fold change is 0.209.

With LY6E (UniProt Q16553), the log2 fold change is -0.815. Under MRPL22 (UniProt Q9NWU5) stands 0.019; under MME (UniProt P08473), -0.001; under MRPL30 isoform 2 (UniProt Q8TCC3), 0.476. Under KRAS (UniProt P01116) stands -0.092; under KIF26A (UniProt Q9ULI4), -0.018; under MDM2 isoform 11 (UniProt Q00987), -0.158. The result for KIF2A isoform 2 (UniProt O00139) reads 0.326; that for MPDZ (UniProt O75970), -0.09; that for MED28 (UniProt Q9H204), 0.018. For the target MEGF8 (UniProt Q7Z7M0), the log2 fold change was 0.1. The result for MRC2 (UniProt Q9UBG0) reads -0.084; that for MCUB (UniProt Q9NWR8), 0.205; that for METTL21A (UniProt Q8WXB1), 0.

Turning to MDM1 (UniProt Q8TC05), the log2 fold change is -0.866 (active). The result for LSM11 (UniProt P83369) reads -0.089; that for LYN isoform 2 (UniProt P07948), 0.102; that for MAP2K3 isoform 3 (UniProt P46734), -0.006. LAS1L (UniProt Q9Y4W2): the log2 fold change is -0.026. The result for MAN2B2 (UniProt Q9Y2E5) reads 0.255. With MAPK7 (UniProt Q13164), the log2 fold change is 0.042. The result for MRPL27 (UniProt Q9P0M9) reads 0.208. Under MED25 isoform 3 (UniProt Q71SY5) stands 0.052; under LGALS3BP (UniProt Q08380), -0.071.

Take LRIF1 (UniProt Q5T3J3): the log2 fold change was -0.071. Under KIF3C (UniProt O14782) stands 0.022. The result for LEPROT (UniProt O15243) reads -0.161.
